According to ChEMBL document CHEMBL3988442, “University of Dundee, Small-Polar-MMV Screening Library” (2021):
For some assays here: Entries with a potency or affinity are not part of this list.

Key:
Design in all cases: scale not given: direction of the effect not stated beside the values
[1] = target: Protein translocase subunit SecA (Escherichia coli (strain K12)) (UniProt P10408); assay: Assay to Identify E. coli SecA ATPase Inhibitors; type: functional; conditions: 30 µM
[2] = target: T1, Ubiquitin-activating enzyme e1, putative (Leishmania donovani (strain BPK282A1)) (UniProt E9BSI1); assay: Leishmania donovani Ubiquitin Activating Enzyme (LdE1); type: functional; conditions: 30 µM
T1 sequence (whole entry): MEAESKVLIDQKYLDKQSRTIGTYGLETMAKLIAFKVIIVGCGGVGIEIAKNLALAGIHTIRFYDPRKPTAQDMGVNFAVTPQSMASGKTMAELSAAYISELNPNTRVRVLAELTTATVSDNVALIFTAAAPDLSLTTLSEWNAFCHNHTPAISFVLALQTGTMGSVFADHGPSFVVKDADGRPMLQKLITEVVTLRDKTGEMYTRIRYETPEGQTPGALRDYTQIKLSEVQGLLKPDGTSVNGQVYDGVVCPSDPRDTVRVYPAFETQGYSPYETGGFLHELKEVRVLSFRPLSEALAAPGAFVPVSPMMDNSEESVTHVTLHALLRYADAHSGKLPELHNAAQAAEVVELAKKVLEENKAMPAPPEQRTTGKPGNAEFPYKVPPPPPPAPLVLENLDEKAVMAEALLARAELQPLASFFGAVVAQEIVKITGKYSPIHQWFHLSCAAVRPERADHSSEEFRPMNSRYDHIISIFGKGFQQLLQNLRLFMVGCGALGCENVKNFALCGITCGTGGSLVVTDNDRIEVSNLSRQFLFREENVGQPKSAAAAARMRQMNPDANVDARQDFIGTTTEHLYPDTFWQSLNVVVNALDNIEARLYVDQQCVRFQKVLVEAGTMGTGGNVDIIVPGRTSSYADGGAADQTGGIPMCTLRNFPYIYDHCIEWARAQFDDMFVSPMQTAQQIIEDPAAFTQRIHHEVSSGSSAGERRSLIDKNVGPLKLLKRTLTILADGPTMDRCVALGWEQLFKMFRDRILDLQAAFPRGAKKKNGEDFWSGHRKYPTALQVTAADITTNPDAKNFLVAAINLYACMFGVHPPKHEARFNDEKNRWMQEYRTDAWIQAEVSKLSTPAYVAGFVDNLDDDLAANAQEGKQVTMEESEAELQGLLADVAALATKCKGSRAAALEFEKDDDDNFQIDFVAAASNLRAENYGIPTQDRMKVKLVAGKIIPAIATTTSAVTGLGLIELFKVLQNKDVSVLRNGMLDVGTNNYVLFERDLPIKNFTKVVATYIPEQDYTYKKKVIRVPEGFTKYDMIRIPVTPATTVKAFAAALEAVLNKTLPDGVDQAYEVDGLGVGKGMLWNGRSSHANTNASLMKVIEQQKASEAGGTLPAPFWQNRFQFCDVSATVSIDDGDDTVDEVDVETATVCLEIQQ

[3] = target: AMP-activated protein kinase, AMPK (Homo sapiens) (UniProt P54646+O43741+P54619+Q9UGJ0+Q9Y478+Q13131+Q9UGI9); assay: AMP-dependent Kinase enzyme assay. An in vitro enzyme assay that detects ADP turnover that is directly proportional to AMPK activity. This uses naive AMPK that is activated during the assay with MK-8722; type: functional; conditions: 30 µM
[4] = target: Sialic acid-binding Ig-like lectin 9 (Homo sapiens) (UniProt Q9Y336); assay: Hs-Siglec9 ALPHAscreen SOP 20170721; conditions: 10 µM
[5] = test system: Trypanosoma cruzi; assay: Trypanosoma cruzi phosphomannomutase and mannose-1-phosphate guanylyltransferase assay; type: functional; conditions: 10 µM
[6] = target: T2, Arginase-2, mitochondrial (Homo sapiens) (UniProt P78540); assay: in vitro enzyme assay to detect the production of urea directly proportional to the activity of Arginase II; type: functional; conditions: 33.3 µM; further: in the data most compounds retested in dose-response had high values
T2 sequence (whole entry): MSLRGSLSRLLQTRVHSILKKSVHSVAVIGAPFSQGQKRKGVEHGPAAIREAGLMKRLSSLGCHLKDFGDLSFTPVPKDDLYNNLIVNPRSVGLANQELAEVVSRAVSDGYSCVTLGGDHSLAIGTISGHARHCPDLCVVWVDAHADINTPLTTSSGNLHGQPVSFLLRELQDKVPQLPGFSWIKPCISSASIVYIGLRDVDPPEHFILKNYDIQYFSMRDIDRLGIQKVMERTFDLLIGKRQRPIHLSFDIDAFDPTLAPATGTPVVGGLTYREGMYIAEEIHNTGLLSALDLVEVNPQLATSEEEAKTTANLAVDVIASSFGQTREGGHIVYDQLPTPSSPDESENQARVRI

[7] = target: T3, Proteasome subunit beta (Trypanosoma cruzi) (UniProt O96673); assay: Trypanosoma cruzi proteasome chymotrypsin-like activity (TcProtChymo) assay.; further: in the data most compounds retested in dose-response had high values; type: functional; conditions: 9.37 µM
T3 sequence (whole entry): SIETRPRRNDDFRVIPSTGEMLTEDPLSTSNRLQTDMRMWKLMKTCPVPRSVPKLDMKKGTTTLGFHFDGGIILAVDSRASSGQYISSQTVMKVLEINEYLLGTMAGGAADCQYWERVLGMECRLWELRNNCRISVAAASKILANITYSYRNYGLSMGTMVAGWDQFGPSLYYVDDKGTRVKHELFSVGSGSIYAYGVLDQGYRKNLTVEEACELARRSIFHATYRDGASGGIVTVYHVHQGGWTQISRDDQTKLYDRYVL

[8] = organism: Homo sapiens; assay: To identify inhibition of the IFN signalling (Jak-Stat) pathway via expression of an eGFP reporter gene under the control of an IFN-stimulated response element (ISRE) containing MxA promoter.; type: functional; conditions: 30 µM
[9] = target: T4, Tyrosyl-tRNA synthetase, putative (Trypanosoma cruzi (strain CL Brener)) (UniProt Q4DSP6); assay: Trypanosoma cruzi tyrosyl tRNA synthetase (TcYRS) _High Tyrosine SOP; type: functional; conditions: 30 µM; further: in the data most compounds retested in dose-response had high values
T4 sequence (whole entry): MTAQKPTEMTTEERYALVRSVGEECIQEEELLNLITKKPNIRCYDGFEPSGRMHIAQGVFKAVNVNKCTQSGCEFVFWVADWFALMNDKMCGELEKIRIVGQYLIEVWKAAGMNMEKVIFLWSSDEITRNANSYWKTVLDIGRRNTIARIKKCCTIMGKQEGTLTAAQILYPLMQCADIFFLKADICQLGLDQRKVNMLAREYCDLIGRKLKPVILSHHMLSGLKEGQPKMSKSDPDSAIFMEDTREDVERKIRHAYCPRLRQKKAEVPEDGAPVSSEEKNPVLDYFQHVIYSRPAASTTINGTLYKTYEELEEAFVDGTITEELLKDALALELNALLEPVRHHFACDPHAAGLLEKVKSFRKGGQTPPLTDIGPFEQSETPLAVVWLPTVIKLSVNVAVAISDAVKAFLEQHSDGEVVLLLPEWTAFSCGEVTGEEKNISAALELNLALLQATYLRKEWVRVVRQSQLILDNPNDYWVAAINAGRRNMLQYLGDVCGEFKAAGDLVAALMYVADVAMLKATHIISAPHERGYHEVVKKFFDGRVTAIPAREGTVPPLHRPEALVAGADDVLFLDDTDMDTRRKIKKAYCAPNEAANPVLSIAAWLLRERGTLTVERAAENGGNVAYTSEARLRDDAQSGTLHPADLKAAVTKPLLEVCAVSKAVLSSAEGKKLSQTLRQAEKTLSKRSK

[10] = target: T4, Tyrosyl-tRNA synthetase, putative (Trypanosoma cruzi (strain CL Brener)); assay: Trypanosoma cruzi tyrosyl tRNA synthetase (TcYRS) SOP; type: functional; conditions: 30 µM
[11] = target: Chromo domain-containing protein 1 (Saccharomyces cerevisiae (strain ATCC 204508 / S288c) (Baker's yeast)) (UniProt P32657); assay: ScCHD-1 Enzyme Inhibition Assay; type: functional; conditions: 30 µM; further: in the data most compounds retested in dose-response had high values
Sequence of Chromo domain-containing protein 1 (Saccharomyces cerevisiae (strain ATCC 204508 / S288c) (Baker's yeast)) (P32657 whole entry, the tested form may be a part): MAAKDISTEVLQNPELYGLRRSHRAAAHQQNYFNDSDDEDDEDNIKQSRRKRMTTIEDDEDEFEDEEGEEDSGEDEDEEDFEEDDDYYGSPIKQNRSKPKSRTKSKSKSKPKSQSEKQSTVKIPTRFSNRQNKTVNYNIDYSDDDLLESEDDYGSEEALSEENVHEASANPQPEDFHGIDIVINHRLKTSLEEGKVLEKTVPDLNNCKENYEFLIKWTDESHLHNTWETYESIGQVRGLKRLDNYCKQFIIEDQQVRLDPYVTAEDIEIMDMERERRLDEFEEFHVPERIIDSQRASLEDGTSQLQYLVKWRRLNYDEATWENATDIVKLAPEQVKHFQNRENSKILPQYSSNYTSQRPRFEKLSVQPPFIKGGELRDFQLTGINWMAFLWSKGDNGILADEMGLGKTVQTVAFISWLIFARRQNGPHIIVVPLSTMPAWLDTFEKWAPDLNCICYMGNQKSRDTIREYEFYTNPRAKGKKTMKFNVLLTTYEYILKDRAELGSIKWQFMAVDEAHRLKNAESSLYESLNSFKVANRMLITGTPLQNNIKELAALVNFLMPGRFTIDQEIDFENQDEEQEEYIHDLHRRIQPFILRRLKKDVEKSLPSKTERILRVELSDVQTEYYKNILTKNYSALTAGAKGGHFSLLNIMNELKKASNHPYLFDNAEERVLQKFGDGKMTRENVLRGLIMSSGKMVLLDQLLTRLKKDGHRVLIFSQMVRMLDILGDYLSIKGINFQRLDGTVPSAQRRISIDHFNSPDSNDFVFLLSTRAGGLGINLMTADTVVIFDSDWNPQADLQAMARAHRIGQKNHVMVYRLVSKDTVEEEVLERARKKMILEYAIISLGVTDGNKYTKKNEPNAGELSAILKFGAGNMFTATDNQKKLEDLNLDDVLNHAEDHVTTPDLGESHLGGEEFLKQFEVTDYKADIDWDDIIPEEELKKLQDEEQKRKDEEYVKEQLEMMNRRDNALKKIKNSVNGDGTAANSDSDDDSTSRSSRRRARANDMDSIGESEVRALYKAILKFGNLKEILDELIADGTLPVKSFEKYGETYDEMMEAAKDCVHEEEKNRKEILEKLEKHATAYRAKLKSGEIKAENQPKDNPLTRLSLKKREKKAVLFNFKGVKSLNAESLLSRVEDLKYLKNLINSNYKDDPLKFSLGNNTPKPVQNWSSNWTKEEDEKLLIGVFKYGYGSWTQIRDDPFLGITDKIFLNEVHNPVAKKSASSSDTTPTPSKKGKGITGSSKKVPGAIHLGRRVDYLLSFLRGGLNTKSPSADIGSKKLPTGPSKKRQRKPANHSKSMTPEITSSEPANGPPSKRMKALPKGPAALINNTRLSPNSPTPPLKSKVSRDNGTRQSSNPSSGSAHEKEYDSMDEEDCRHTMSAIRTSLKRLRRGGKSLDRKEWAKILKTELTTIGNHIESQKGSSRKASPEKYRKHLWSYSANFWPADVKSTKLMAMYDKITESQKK

Sequence of Protein translocase subunit SecA (Escherichia coli (strain K12)) (P10408 whole entry): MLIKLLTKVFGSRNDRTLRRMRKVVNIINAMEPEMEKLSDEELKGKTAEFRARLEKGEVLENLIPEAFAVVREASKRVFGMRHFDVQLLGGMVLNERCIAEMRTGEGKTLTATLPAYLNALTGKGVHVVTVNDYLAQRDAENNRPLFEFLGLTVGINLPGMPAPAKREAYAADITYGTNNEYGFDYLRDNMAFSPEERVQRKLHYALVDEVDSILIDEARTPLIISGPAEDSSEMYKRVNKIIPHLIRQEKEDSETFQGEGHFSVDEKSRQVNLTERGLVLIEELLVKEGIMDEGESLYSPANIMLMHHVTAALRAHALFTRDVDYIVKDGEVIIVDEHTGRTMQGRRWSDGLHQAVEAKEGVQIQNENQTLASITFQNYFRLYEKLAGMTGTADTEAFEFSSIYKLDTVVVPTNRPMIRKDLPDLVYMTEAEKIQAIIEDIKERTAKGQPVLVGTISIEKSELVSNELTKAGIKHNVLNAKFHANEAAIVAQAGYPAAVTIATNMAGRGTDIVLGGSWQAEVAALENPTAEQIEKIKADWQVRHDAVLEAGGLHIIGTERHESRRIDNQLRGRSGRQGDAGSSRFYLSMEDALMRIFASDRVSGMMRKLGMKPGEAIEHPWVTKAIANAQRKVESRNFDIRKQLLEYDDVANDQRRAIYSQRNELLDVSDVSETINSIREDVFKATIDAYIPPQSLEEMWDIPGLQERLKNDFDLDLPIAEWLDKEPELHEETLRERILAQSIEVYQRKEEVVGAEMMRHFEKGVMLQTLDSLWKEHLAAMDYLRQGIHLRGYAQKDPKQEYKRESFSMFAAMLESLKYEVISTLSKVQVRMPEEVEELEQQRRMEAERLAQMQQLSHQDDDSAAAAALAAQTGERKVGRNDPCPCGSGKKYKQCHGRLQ
Sequence of Sialic acid-binding Ig-like lectin 9 (Homo sapiens) (Q9Y336 whole entry): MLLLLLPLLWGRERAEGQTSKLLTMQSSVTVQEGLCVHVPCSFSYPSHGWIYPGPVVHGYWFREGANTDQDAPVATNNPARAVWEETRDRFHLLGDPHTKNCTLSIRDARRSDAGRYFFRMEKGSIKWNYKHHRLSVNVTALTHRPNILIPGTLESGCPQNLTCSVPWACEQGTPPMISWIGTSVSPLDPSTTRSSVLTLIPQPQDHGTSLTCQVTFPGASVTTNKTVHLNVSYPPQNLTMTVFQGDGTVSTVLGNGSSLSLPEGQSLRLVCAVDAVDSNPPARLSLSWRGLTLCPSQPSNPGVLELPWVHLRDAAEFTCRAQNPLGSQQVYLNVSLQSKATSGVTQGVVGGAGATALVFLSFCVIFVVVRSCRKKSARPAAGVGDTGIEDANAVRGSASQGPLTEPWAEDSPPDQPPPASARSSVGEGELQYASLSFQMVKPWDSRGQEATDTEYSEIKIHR

Structure (SMILES) | Percent Effect [1] | Percent Effect [2] | Percent Effect [3] | Percent Effect [4] | Percent Effect [5] | Percent Effect [6] | Percent Effect [7] | Percent Effect [8] | Percent Effect [9] | Percent Effect [10] | Percent Effect [11]
Cc1ccc(CN2CC[C@H]3C[C@@H](c4nc(C5CC5)cs4)O[C@@H]3C2)o1 | -2.45% | 2.6% | 0.23% | 10% | 10.1% | -48.3% | 16.3% | 36.5% | 10.8% | 16.1% | -1.64%
Cc1noc([C@@H]2CCCN2C(=O)C2CCN(C(=O)C3CCC3)CC2)n1 | -2.73% | 5.48% | 27.2% | -1.91% | -6.27% | 0.909% | 11.7% | 27.9% | 0% | 5% | 98.2%
COCCNC(=O)[C@H]1C[C@@H]2CCN(Cc3ccoc3)C[C@H]2O1 | -1.42% | 8.11% | 5.25% | -7.78% | -8.7% | 7.96% | 23.2% | 2.97% | 0% | 7.69% | -1.51%
O=C(NCc1cc[nH]n1)NCC(c1ccco1)N1CCCC1 (stereo unspecified) | -3.53% | 8.11% | -2.2% | 17.4% | 1.66% | -0.744% | 12.4% | 7.09% | 5.38% | 11.1% | -2.11%
CN(Cc1nccn1CC(F)(F)F)C(=O)c1cccc(C#N)c1 | -3.37% | -2.63% | 6.05% | 3.82% | -3.21% | -4.73% | 3.74% | -14.9% | 3.19% | 5.2% | 13.6%
CN(C)C(=O)CS(=O)(=O)Cc1cc(Cl)c2c(c1)OCCCO2 | -5% | 18.4% | 2.36% | -11.3% | -4.2% | 3.24% | 6.68% | 3.48% | 1.48% | -8.64% | -7.42%
C[S+]([O-])c1nncn1CC(=O)c1ccc(Cl)c(Cl)c1 (stereo unspecified) | -5.28% | 8.11% | -4.71% | 15.3% | 5.57% | 2.73% | 4.38% | -5.62% | -4.3% | 1.24% | -5.11%
Cn1cnc2c1C(COCC1CC1)CN(Cc1ccc3c(c1)OCO3)C2 (stereo unspecified) | -5.21% | -2.7% | 15% | -2.11% | -0.977% | -3.75% | 0.0845% | 12.3% | 2.97% | -1.22% | -2.11%
Cc1ccc(C(=O)NS(=O)(=O)c2cccc3cnccc23)c(=O)[nH]1 | -5.08% | 13.5% | -0.0909% | 7.48% | 0.65% | 1.66% | 6.64% | 13% | 6.93% | 15.8% | 2.35%
c1cnc(NCc2ncn3c2CN(Cc2cccnc2)CCC3)nc1 | -0.478% | 2.7% | 0.693% | -4.85% | -2.15% | 1.25% | 8.03% | 2.98% | 8.91% | 8.54% | -0.718%
Cc1cccc(-c2ccc(C(=O)NCCN(C)C3CC3)c(=O)[nH]2)c1 | -4.4% | 0% | -7.73% | -0.0788% | -4.43% | 4.41% | -0.721% | 19% | 0.493% | 6.17% | -1.94%
Cc1cnn(CC2CCCN2C(=O)CCc2c(C)noc2Cl)c1 (stereo unspecified) | -2.86% | -2.63% | 5.68% | -4.15% | 7.11% | 4.73% | 13.5% | -23.3% | 5.32% | 5.2% | 1.72%
CC(=O)c1ccccc1C(=O)NCC1(CO)CC1 | -0.313% | 10.8% | -5.63% | 7.79% | 1.16% | -4.29% | 3.79% | 21.2% | 4.76% | -4.88% | -0.424%
N#Cc1ccc(OCCOc2ccccc2C(=O)N2CCOCC2)cc1 | -0.304% | 7.79% | -1.44% | 10.7% | 1.28% | -11% | 12.8% | -19.7% | 4.3% | 13.6% | -2.37%
CCS(=O)(=O)N1CCc2ccc(NC(=O)Nc3cccc(SC)c3)cc21 | -1.43% | -20.8% | 1.15% | 1.13% | 0.69% | -3.23% | 17.6% | 77.5% | -48.7% | -73.1% | -5.8%
CC1(C)CN(C(=O)NCCc2ccn(-c3ccccc3)n2)CCO1 | -4.22% | -2.6% | 8.97% | 11.9% | 1.47% | 4% | 2.02% | 8.51% | 2.86% | 7.06% | -12.9%
